From PubChem BioAssay AID1224921 (Broad Institute, 2016)
About 350 (25%) of roughly 1,400 compounds were called active. Roughly 2% stayed inconclusive and do not appear here. How the calls were made is not given here. These entries were drawn from the full list. Results with a measured potency or affinity are listed apart.

Test: C. difficile growth inhibition, confirmation, 4-point retest (AID 1224921);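 further: plate controls were DMSO wells for no effect and levofloxacin 16 µg/mL wells for full effect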
Conditions: Clostridioides difficile clinical isolate growth, OD600, 24 h, hits give low values; at 30 µM unless noted

Max activity, inactive:
CO[C@@H]1CN(C)C(=O)c2ccc(NC(=O)C3CC3)cc2OC[C@@H](C)N(Cc2cncnc2)C[C@@H]1C -9.09% [at 1.95 µM]
CCCC#Cc1ccc2c(c1)O[C@@H](CN(C)C(=O)c1ccccc1F)[C@@H](C)CN([C@@H](C)CO)S2(=O)=O 23.4%
C[C@@H]1CN([C@@H](C)CO)C(=O)Cc2cc(NC(=O)c3ccncc3)ccc2O[C@H]1CN(C)Cc1ccc(Cl)c(Cl)c1 36.8% [at 8 µM]
COc1ccc(CNC(=O)C[C@H]2CC[C@H](NC(=O)c3cccc(F)c3)[C@@H](CO)O2)cc1 -5.36% [at 1.95 µM]
C[C@H]1CCCCO[C@H](CN(C)Cc2ccc3c(c2)OCO3)[C@@H](C)CN([C@@H](C)CO)C(=O)c2cc(NC(=O)Nc3ccc(F)cc3)ccc2O1 29.6%
O=C(NCCc1ccccc1)[C@@H]1[C@@H](CO)[C@@H]2Cn3c(cccc3=O)[C@H]1N2C(=O)C1CC1 -6.59%
CCCN1C[C@H](C)[C@@H](OC)CN(C)C(=O)c2ccc(NC(=O)Nc3c(C)noc3C)cc2OC[C@H]1C 6.66%
CO[C@H]1CN(C)C(=O)c2cc(NC(=O)Nc3ccc(Cl)cc3)ccc2OC[C@H](C)N(C(=O)Nc2c(C)noc2C)C[C@@H]1C -13% [at 8 µM]
Cc1ccc(-c2ccc3c(c2)O[C@H](CN(C)Cc2cccnc2)[C@@H](C)CN([C@H](C)CO)S3(=O)=O)cc1 31.7%
CO[C@@H]1CN(C)C(=O)c2ccc(NS(=O)(=O)c3ccc(C)cc3)cc2OC[C@@H](C)N(C(=O)NC(C)C)C[C@H]1C 14.4%
CCCN1C[C@H](C)[C@H](OC)CN(C)C(=O)c2cc(NC(=O)CC)ccc2OC[C@@H]1C 7.21% [at 8 µM]
O=C(C[C@@H]1C=C[C@@H](NC(=O)Cc2ccccn2)[C@H](CO)O1)NCCCN1CCOCC1 2.76% [at 0.5 µM]
CC(C)CC#Cc1ccc2c(c1)O[C@@H](CN(C)Cc1ccncc1)[C@H](C)CN([C@@H](C)CO)S2(=O)=O 29.7%
COc1ccc(-c2ccc([C@@H]3[C@@H](CO)N(C(=O)C4CCCC4)[C@H]3C#N)cc2)cc1 25% [at 7.5 µM]
CCCC(=O)Nc1ccc2c(c1)C(=O)N(C)C[C@H](OC)[C@H](C)CN(Cc1ccc(F)cc1)[C@@H](C)CO2 17.3%
CC(=O)N(C)C[C@H]1Oc2ncc(C#Cc3ccccc3F)cc2C(=O)N([C@@H](C)CO)C[C@@H]1C 60.6%
C[C@@H]1CN([C@H](C)CO)C(=O)c2cc(C#Cc3ccccc3F)cnc2O[C@@H]1CN(C)C(=O)C1CCOCC1 17.1%
COc1cccc(C#Cc2cnc3c(c2)C(=O)N([C@H](C)CO)C[C@@H](C)[C@H](CN(C)C)O3)c1 6.76%
COc1cccc(C#Cc2cnc3c(c2)C(=O)N([C@@H](C)CO)C[C@H](C)[C@@H](CN(C)C)O3)c1 -9.5% [at 1.95 µM]
CCNC(=O)C[C@H]1C=C[C@H](NS(=O)(=O)c2ccc(F)cc2)[C@H](CO)O1 -12%
O=C(C[C@@H]1C[C@H]2c3cc(NC(=O)Nc4ccc(C(F)(F)F)cc4)ccc3O[C@H]2[C@@H](CO)O1)NCc1ccc2c(c1)OCO2 -23.2% [at 8 µM]
CO[C@@H]1CN(C)C(=O)c2ccc(NS(=O)(=O)c3ccccc3C)cc2OC[C@@H](C)N(S(C)(=O)=O)C[C@H]1C -12.6% [at 8 µM]
C[C@@H]1CN([C@@H](C)CO)S(=O)(=O)c2ccc(C#Cc3ccc(F)cc3)cc2O[C@@H]1CN(C)C(=O)NC1CCCCC1 -4.75% [at 8 µM]
C[C@@H]1CN([C@@H](C)CO)C(=O)c2cc(NS(=O)(=O)c3ccc(Cl)cc3)ccc2O[C@@H]1CN(C)Cc1ccccc1 18.9%
CO[C@H]1CN(C)C(=O)c2cc(NC(=O)C3CCOCC3)ccc2OC[C@H](C)N(C(=O)c2ccccc2)C[C@H]1C -6.51%
CO[C@H]1CN(C)C(=O)c2cc(NC(=O)C3CC3)ccc2OC[C@H](C)N(C(=O)c2ccccn2)C[C@@H]1C 5.91%
CO[C@@H]1CN(C)C(=O)c2ccc(NC(=O)C3CCC3)cc2OC[C@H](C)N(C(=O)CN(C)C)C[C@@H]1C -13.6% [at 0.5 µM]
CO[C@@H]1CN(C)C(=O)c2cc(NC(=O)C3CCOCC3)ccc2OC[C@H](C)N(C(=O)c2ccccc2)C[C@H]1C -8.41% [at 0.5 µM]
CO[C@H]1CN(C)C(=O)c2ccc(NC(=O)C3CCC3)cc2OC[C@H](C)N(C(=O)CN(C)C)C[C@H]1C -8.4%
CO[C@H]1CN(C)C(=O)c2cc(NC(=O)C3CCOCC3)ccc2OC[C@@H](C)N(C(=O)c2ccccc2)C[C@H]1C -10.4% [at 1.95 µM]
C[C@H]1CN([C@@H](C)CO)S(=O)(=O)c2ccc(C#CCC3CCCC3)cc2O[C@@H]1CN(C)C(=O)CC1CC1 19.7% [at 8 µM]
CO[C@H]1CN(C)C(=O)c2ccc(NC(=O)c3nc4ccccc4s3)cc2OC[C@H](C)N(Cc2cccnc2)C[C@H]1C 37.7%
CO[C@@H]1CN(C)C(=O)c2cc(NC(=O)Nc3ccccc3Cl)ccc2OC[C@@H](C)N(S(C)(=O)=O)C[C@H]1C -12.2% [at 0.5 µM]
O=C(CN1CCOCC1)N[C@@H]1CC[C@@H](CCNS(=O)(=O)c2ccccc2F)O[C@@H]1CO -8.89% [at 0.5 µM]
C[C@@H]1CN([C@@H](C)CO)C(=O)c2ccccc2-c2ccccc2CO[C@H]1CN(C)S(=O)(=O)c1ccc(Cl)cc1 33.2% [at 35 µM]
C[C@H](CO)N1C[C@H](C)[C@H](CN(C)S(=O)(=O)c2ccccc2)Oc2ccc(NC(=O)Nc3cccc4ccccc34)cc2C1=O -17.7% [at 8 µM]
